# Bioassay records: PubChem, Broad Institute
# Sampled rows, rich in hits. Any-hit rate of the full collection: about 1.5%.
# RAD52 inh: RAD52 (human) annealing inhibition; P43351; recombinant RAD52 DNA annealing, FRET fluorescence; inhibition, % at 18.7 µM; 0.46% of 360,000 active;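 active means every replicate showing at least 50% inhibition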
# Casp6 inh: blocks human caspase-6 cleavage activity | P55212 | purified caspase-6, Z-VEID-R110 cleavage fluorescence | inhibition, % at 12.5 µM | 0.53% of 350,000 active | AID 686996;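 active means mean inhibition across replicates at least about 35%, with every replicate also reaching that limit, limit read from the data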;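 further: 0% = median of neutral control wells and 100% = no fluorescence left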
# Target sequence (P55212 24-179 limits assumed): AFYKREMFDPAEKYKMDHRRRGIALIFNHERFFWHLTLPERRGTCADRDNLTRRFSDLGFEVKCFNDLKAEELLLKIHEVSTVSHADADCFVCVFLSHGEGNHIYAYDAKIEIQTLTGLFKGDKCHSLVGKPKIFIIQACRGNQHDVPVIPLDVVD
# Target sequence (P55212 194-293 limits assumed): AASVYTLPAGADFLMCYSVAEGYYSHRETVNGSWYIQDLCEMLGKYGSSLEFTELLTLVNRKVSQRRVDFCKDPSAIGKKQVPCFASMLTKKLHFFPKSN
# AF4-AF9 inh: blocks AF4 peptide binding to human AF9. AlphaScreen, biotin-AF4 peptide binding to FLAG-AF9. inhibition, % at 10 µM. 0.47% of 350,000 active. AID 651704;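 active means every replicate reaching a set inhibition limit, whatever the replicate mean, cut at about 25% in these data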;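 further: 0% = plate neutral control median and 100% = total signal loss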
# NSD2 inh: blocks human histone methyltransferase NSD2; inhibition, % at 12.5 µM; O96028; NSD2 peptide methylation, AlphaScreen, 120 min; AID 743445; 0.54% of 310,000 active; in the data active means inhibition above about 50%
# miR-122 sensor: blocks miR-122 activity in Huh7 sensor cells | 0.3% of 340,000 active | Huh7 miR-122 Renilla luciferase sensor, 48 h; neutral wells = 0, positive control = 100 | activation (reporter increase), % at 12.5 µM | AID 602342;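 active means mean replicate activation score at least 90 and every replicate individually at or above 90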;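 further: higher luciferase means less miR-122 activity so hits act as miR-122 inhibitors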
# * = called active by the depositor; · = no result shown; [ ] = dose if it differs, or a comment.
SMILES,RAD52 inh,Casp6 inh,AF4-AF9 inh,NSD2 inh,miR-122 sensor
COC(=O)c1ccc(NC(=O)COc2ccc(S(=O)(=O)N3CCCCC3)cc2)cc1,·,·,·,1,3
CC(C)C#Cc1cnc2c(c1)C(=O)N([C@H](C)CO)C[C@H](C)[C@H](CN(C)Cc1ccc3c(c1)OCO3)O2,16,1,-1,·,0[16.7 µM]
COc1ccc(CN(C)C[C@@H]2OCCCC[C@H](C)Oc3ccc(NC(=O)Nc4ccc(C(F)(F)F)cc4)cc3C(=O)N([C@H](C)CO)C[C@@H]2C)cc1,53*,1,8,·,-31[16.7 µM]
CC(C)C(=O)Nc1ccc2c(c1)C(=O)N(C)[C@H]1CC[C@@H](CC(=O)NCc3cccc(F)c3)O[C@@H]1CO2,·,·,·,·,10[16.7 µM]
Cc1cccc(-c2ccc([C@H]3[C@H]4CN(C(=O)Cc5ccccn5)CC(=O)N4[C@H]3CO)cc2)c1,-14,1,3,·,·
Cc1ccc(CN(CC(O)COc2cccc3[nH]cc(C)c23)C(C)(C)C)cc1 (configuration not stated),-6,1,29*,·,3
Cc1ccc(C(=O)O)cc1-c1ccc(/C=C2\SC(=O)N(CC(=O)Nc3ccccc3)C2=O)o1,-116,35*,-5,19,-6
O=C(Nc1ccc(F)cc1)N1CCCCN2[C@H](CO)[C@H](c3ccc(-c4ccccc4F)cc3)[C@H]2C1,60*,-1,11,·,-3[16.7 µM]
O=C(NCC[C@@H]1CC[C@@H](NC(=O)Nc2cc(F)ccc2F)[C@H](CO)O1)Nc1ccc(F)cc1,56*,-256,22,·,·
Cc1cccc2c3c([nH]c12)[C@H]1CCC(=O)N1CC3,-3,1,-1,·,·
CC(=O)Nc1ccc(NC(=S)NC(=O)C2CCCC2)cc1,-15,1,0,40,1
O=C(C[C@@H]1CC[C@@H](NC(=O)c2ccncc2)[C@H](CO)O1)NCC1CC1,13,-6,-1,·,·
CO[C@@H]1CN(C)C(=O)c2cc(NC(C)=O)ccc2OC[C@H](C)N(C(=O)CC2CC2)C[C@H]1C,-3,-2,-2,·,-6[16.7 µM]
C[C@@H]1CN([C@H](C)CO)C(=O)c2cc(NC(=O)Cc3cn(C)c4ccccc34)ccc2O[C@@H]1CN(C)S(=O)(=O)c1ccc(Cl)cc1,-3,2,-13,·,101*[16.7 µM]
C[C@@H]1CN([C@H](C)CO)C(=O)c2cc(NC(=O)Nc3ccccc3)ccc2O[C@@H]1CN(C)S(=O)(=O)c1ccc(Cl)cc1,18,-1,0,·,100*[16.7 µM]
COc1ccc(NS(=O)(=O)c2ccc(C)c(NC(=O)CN3C(=O)NC4(CCCC4)C3=O)c2)cc1,24,-302,41*,4,1
NCC[C@H]1CC[C@H](NC(=O)CCN2CCCCC2)[C@@H](CO)O1,-11,-1,28*,·,·
O=C(Nc1ccccc1)c1nc[nH]c1C(=O)Nc1ccccc1F,-7,49*,-3,·,0
C[C@@H]1CN([C@H](C)CO)C(=O)c2cc(NC(=O)Cc3ccccc3)ccc2O[C@@H]1CN(C)S(=O)(=O)c1ccc(Cl)cc1,11,0,1,·,99*[16.7 µM]
CC(C)N1CCc2c(sc(NC(=O)Cc3ccccc3)c2C(N)=O)C1,-2,0,1,·,-2
c1ccc(-c2nc(N3CCCCCC3)c3ccccc3n2)nc1,·,·,·,44,-10
C[C@@H]1CCCCO[C@@H](CN(C)S(=O)(=O)c2cn(C)cn2)[C@@H](C)CN([C@@H](C)CO)C(=O)c2cc(NS(=O)(=O)c3cn(C)cn3)ccc2O1,15,-2,-10,·,5[16.7 µM]
C[C@@H]1CN([C@@H](C)CO)C(=O)c2cccc(NC(=O)C3CC3)c2O[C@@H]1CN(C)Cc1ccc(Cl)c(Cl)c1,3,-4,2,·,8[16.7 µM]
CC(=O)N1CCn2c3c(c4cc(C)ccc42)CCCC31 (configuration not stated),-15,0,6,8,·
CC(C)NC(=O)Nc1ccc2c(c1)CC(=O)N([C@H](C)CO)C[C@H](C)[C@H](CN(C)Cc1ccc(Oc3ccccc3)cc1)O2,-12,-1,6,·,0[16.7 µM]
COc1ccc(S(=O)(=O)Nc2ccc3c(c2)[C@H]2C[C@H](CC(=O)O)O[C@H](CO)[C@H]2O3)cc1,-3,-2,-1,·,5[16.7 µM]
CN(C)CCN(C(=O)c1cc(Cl)sc1Cl)c1nc2ccc(F)cc2s1,-4,-1,13,0,-10
